Experimental findings from PubChem BioAssay (EPA / NIEHS) are described below.

SMILES strings stand for the structures. Calls of active or inactive are those of the source. How the source made its calls: active means hit-call score of the fitted dose curve at least 0.9, where 1 is the maximum; inactive means score below 0.9.

Read-out in assay [1]: C-C motif chemokine 2 (Homo sapiens) (UniProt P13500)
Nature of the assay: BSK_KF3CT_MCP1: BioMAP Diversity Plus: KF3CT Assay for Monocyte Chemoattractant Protein 1 (MCP1/CCL2) Biomarker Activity (AID 2283073). Particulars: primary human keratinocytes with fibroblasts; actives raise or lower the signal. Summed up:
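Biomarker MCP-1 is measured by ELISA in primary human keratinocytes co-cultured with foreskin fibroblasts, 24 h after chemical treatment; DMSO serves as the negative control and activity baseline.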

Read-out in assay [2]: Matrix Metallopeptidase 9 (MMP9), MMP9 (gene 4318)
Nature of the assay: BSK_KF3CT_MMP9: BioMAP Diversity Plus: KF3CT Assay for Matrix Metallopeptidase 9 (MMP9) Biomarker Activity (AID 2283074).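 On AC50: MMP9 protein level quantified by ELISA in the co-culture.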 Particulars: primary human keratinocytes with fibroblasts; actives raise or lower the signal. Summed up:
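Human keratinocyte/foreskin fibroblast co-culture; compound added; 24 h; MMP-9 by ELISA; bidirectional fit vs DMSO baseline.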

Read-out in assay [3]: urokinase plasminogen activator (uPA), PLAU (gene 5328)
Nature of the assay: BSK_KF3CT_uPA: BioMAP Diversity Plus: KF3CT Assay for urokinase plasminogen activator (uPA) Biomarker Activity (AID 2283075). Particulars: primary human keratinocytes with fibroblasts; actives raise or lower the signal. Summed up:
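ELISA readout of uPA, analyzed for signal gain or loss relative to DMSO, from a human primary keratinocyte–foreskin fibroblast co-culture measured 24 h after chemical treatment.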

Read-out in assay [4]: CD40, CD40 (gene 958)
Nature of the assay: BSK_LPS_CD40: BioMAP Diversity Plus: LPS Assay for CD40 Biomarker Activity (AID 2283076). Particulars: primary human HUVEC with PBMC; actives raise or lower the signal. The method in brief: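 Using a multiplexed primary human co-culture (umbilical vein endothelium plus PBMC), CD40 was read by ELISA 24 h after dosing, with cytotoxicity tracked by sulforhodamine B staining of parallel cultures and activity fitted bidirectionally versus DMSO.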

Read-out in assay [5]: E-selectin (Homo sapiens) (UniProt P16581)
Nature of the assay: BSK_LPS_Eselectin: BioMAP Diversity Plus: LPS Assay for Eselectin Biomarker Activity (AID 2283077). Particulars: primary human HUVEC with PBMC; actives raise or lower the signal. Summed up:
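Dose chemical onto LPS-driven HUVEC/PBMC co-culture; after 24 h, run ELISA for E-selectin; fit up- and down-going responses relative to DMSO control.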

Assay [6] can be described thus: BSK_LPS_SRB: Viability Assessment in the BioMAP Diversity Plus: LPS Assay (AID 2283079).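 Further: total protein by sulforhodamine B absorbance as a cytotoxicity measure; measured one day after compound addition; fitted in both directions against DMSO so loss or gain of signal counts.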 The following applies: primary human HUVEC with PBMC. Summed up: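 Cytotoxicity endpoint in human endothelial–PBMC co-culture: 24 h exposure, then SRB (0.1%) staining, 560 nm read.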
Read-out in assay [7]: Interleukin-1 alpha (IL1a), IL1A (gene 3552)
The assay can be described thus: BSK_LPS_IL1a: BioMAP Diversity Plus: LPS Assay for Interleukin-1 alpha (IL1a) Biomarker Activity (AID 2283080). The following applies: primary human HUVEC with PBMC; actives raise or lower the signal. The method in brief:
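Primary human HUVEC and PBMC co-culture stimulated with LPS is dosed and harvested at 24 h. Both increases and decreases in ELISA-measured IL-1a are scored relative to DMSO.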

Read-out in assay [8]: Monocyte Chemoattractant Protein-1 (MCP1), CCL2 (gene 6347)
Nature of the assay: BSK_LPS_MCP1: BioMAP Diversity Plus: LPS Assay for Monocyte Chemoattractant Protein-1 (MCP1) Biomarker Activity (AID 2283081).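 On AC50: secreted MCP-1 protein quantified by ELISA in culture supernatant.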 Particulars: primary human HUVEC with PBMC; actives raise or lower the signal. The method in brief: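 Values derive from bidirectional fitting against DMSO of ELISA-measured MCP-1 in a human primary endothelial and mononuclear cell co-culture, 24 h after chemical addition under LPS activation.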

Assay [9] is described as follows: BSK_LPS_PGE2: BioMAP Diversity Plus: LPS Assay for Prostaglandin E2 (PGE2) Biomarker Activity (AID 2283082).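 On AC50: secreted prostaglandin E2 measured by ELISA in LPS-stimulated co-culture.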 Particulars: primary human HUVEC with PBMC; actives raise or lower the signal. Summed up:
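LPS-activated HUVEC/PBMC co-culture; cmpd dosed, 24 h; PGE2 by ELISA; bidirectional fit vs DMSO; SRB (0.1%, TCA-fixed, 560 nm) in parallel plates for overt cytotox.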

Read-out in assay [10]: Macrophage colony-stimulating factor (MCSF), CSF1 (gene 1435)
The assay can be described thus: BSK_LPS_MCSF: BioMAP Diversity Plus: LPS Assay for Macrophage colony-stimulating factor (MCSF) Biomarker Activity (AID 2283083). Particulars: primary human HUVEC with PBMC; actives raise or lower the signal. Summed up:
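Bidirectional fit versus DMSO of ELISA-measured M-CSF in co-cultured human umbilical vein endothelial cells and PBMC, sampled 24 h after dosing.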

Read-out in assay [11]: Tissue Factor, F3 (gene 2152)
Nature of the assay: BSK_LPS_TissueFactor: BioMAP Diversity Plus: LPS Assay for Tissue Factor Biomarker Activity (AID 2283084). Particulars: primary human HUVEC with PBMC; actives raise or lower the signal. The method in brief: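 Read-out: CD142 ELISA, 24 h. System: LPS-driven human endothelial/PBMC co-culture. Analysis: up- or down-signal fitted against DMSO.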

Read-out in assay [12]: Tumor necrosis factor (Homo sapiens) (UniProt P01375)
Nature of the assay: BSK_LPS_TNFa: BioMAP Diversity Plus: LPS Assay for Tumour Necrosis Factor alpha (TNFa) Biomarker Activity (AID 2283085). The following applies: primary human HUVEC with PBMC; actives raise or lower the signal. The method in brief:
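Read-out is ELISA of TNFa in primary human endothelial cell–PBMC co-cultures at 24 h after compound. Activity in either direction was fitted against DMSO.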

Read-out in assay [13]: Vascular cell adhesion molecule 1 (VCAM1), VCAM1 (gene 7412)
The assay can be described thus: BSK_LPS_VCAM1: BioMAP Diversity Plus: LPS Assay for Vascular cell adhesion molecule 1 (VCAM1) Biomarker Activity (AID 2283086). Particulars: primary human HUVEC with PBMC; actives raise or lower the signal. The method in brief: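 HUVEC + PBMC co-culture, LPS system; compound 24 h; VCAM-1 by ELISA; bidirectional fit vs DMSO control; parallel SRB (0.1%, TCA-fixed, 560 nm) for cytotoxicity.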

Read-out in assay [14]: CD38, CD38 (gene 952)
The assay can be described thus: BSK_SAg_CD38: BioMAP Diversity Plus: SAg Assay for CD38 Biomarker Activity (AID 2283087). Particulars: primary human HUVEC with PBMC; actives raise or lower the signal. The method in brief: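 Human HUVEC plus PBMC co-culture stimulated with superantigen; CD38 measured by ELISA 24 h after chemical dosing. Fluorescence read-out, bidirectional fit against DMSO; cytotoxicity tracked in parallel by SRB and Alamar Blue.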

Read-out in assay [15]: CD40, CD40 (gene 958)
Nature of the assay: BSK_SAg_CD40: BioMAP Diversity Plus: SAg Assay for CD40 Biomarker Activity (AID 2283088). The following applies: primary human HUVEC with PBMC; actives raise or lower the signal. Summed up: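 Endpoint derived by fitting increases or decreases versus DMSO controls. CD40 is detected by fluorescence ELISA in a human vascular co-culture of endothelium and PBMC at 24 h.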

Read-out in assay [16]: CD69, CD69 (gene 969)
Nature of the assay: BSK_SAg_CD69: BioMAP Diversity Plus: SAg Assay for CD69 Biomarker Activity (AID 2283089).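 On AC50: cell surface CD69 protein quantified by ELISA with fluorescence detection.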 The following applies: primary human HUVEC with PBMC; actives raise or lower the signal. Summed up:
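ELISA, fluorescence read-out: CD69 on human umbilical vein endothelial cell + PBMC co-culture, 24 h post-dosing. Gain or loss of signal fitted bidirectionally against DMSO baseline.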

Read-out in assay [17]: Monocyte Chemoattractant Protein-1 (MCP1), CCL2 (gene 6347)
Nature of the assay: BSK_SAg_MCP1: BioMAP Diversity Plus: SAg Assay for Monocyte Chemoattractant Protein-1 (MCP1) Biomarker Activity (AID 2283090). Particulars: primary human HUVEC with PBMC; actives raise or lower the signal. Summed up: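 MCP-1 levels in the endothelial–PBMC SAg co-culture were quantified by ELISA at 24 h post-dosing; both increases and decreases versus DMSO scored. Cytotoxicity monitored by SRB total protein in parallel cultures.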

Read-out in assay [18]: Transforming growth factor beta 1 (TGFb1), TGFB1 (gene 7040)
Nature of the assay: BSK_KF3CT_TGFb1: BioMAP Diversity Plus: KF3CT Assay for Transforming growth factor beta 1 (TGFb1) Biomarker Activity (AID 2283072). The following applies: primary human keratinocytes with fibroblasts; actives raise or lower the signal. Summed up:
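Primary human skin cells (keratinocytes, foreskin fibroblasts) were co-cultured, exposed to test chemical and sampled at 24 h. TGF-b1 levels were measured by ELISA and fitted bidirectionally relative to DMSO.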

Chain of Tumor necrosis factor (Homo sapiens) (P01375 whole entry, looked up): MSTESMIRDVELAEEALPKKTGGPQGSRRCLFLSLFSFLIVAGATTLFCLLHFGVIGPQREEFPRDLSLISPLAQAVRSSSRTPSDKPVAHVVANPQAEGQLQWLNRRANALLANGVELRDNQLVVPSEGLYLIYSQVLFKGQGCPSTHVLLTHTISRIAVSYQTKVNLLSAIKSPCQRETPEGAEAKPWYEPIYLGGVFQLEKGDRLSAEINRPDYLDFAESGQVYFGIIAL
Chain of E-selectin (Homo sapiens) (P16581 whole entry, looked up): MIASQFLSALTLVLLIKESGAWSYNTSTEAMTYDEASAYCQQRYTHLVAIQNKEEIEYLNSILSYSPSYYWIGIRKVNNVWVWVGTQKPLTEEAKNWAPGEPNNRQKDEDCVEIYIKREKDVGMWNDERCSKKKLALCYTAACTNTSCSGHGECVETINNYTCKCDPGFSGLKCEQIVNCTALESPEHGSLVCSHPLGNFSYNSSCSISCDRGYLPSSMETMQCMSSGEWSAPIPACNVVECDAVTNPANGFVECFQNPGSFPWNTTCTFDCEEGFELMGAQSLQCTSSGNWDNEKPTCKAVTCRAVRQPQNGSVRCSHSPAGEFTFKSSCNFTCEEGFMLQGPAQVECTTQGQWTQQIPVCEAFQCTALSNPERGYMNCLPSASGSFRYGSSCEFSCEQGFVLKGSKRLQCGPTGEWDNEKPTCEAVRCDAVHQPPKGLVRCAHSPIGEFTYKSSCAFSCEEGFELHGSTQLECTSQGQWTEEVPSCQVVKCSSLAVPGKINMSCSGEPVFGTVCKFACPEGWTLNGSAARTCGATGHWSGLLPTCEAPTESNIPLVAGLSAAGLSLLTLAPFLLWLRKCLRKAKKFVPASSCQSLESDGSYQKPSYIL

Consider `NCC(F)(F)C(F)(F)C(F)(F)C(F)(F)C(F)(F)C(F)(F)C(F)(F)F`, for which the outcome in assay [1], in assay [2], in assay [3], in assay [4], in [5] and in assay [6] was inactive. Also, the outcome in assay [7], in assay [8], in assay [9], in assay [10], in assay [11] and in [12] was inactive. The result in assay [13], in assay [14], in [15], in [16] and in assay [17] was inactive.

As usually defined, the AC50 is the midpoint of the concentration-response curve, whichever way the signal moves. On to `CCN(CC)CCNc1ccc(CNC=O)c2sc3ccc(OC)cc3c(=O)c12`, for which the AC50 was 26.7 µM (active) in assay [18]; 36.6 µM (active) in [1]; 17.5 µM (active) in assay [2]; 25.8 µM (active) in assay [3]; 35.4 µM (active) in assay [4]; 13.1 µM (active) in [5]. The AC50 in assay [6] is 25.3 µM (active); in [7], 11.8 µM (active); in [8], 20 µM (active); in assay [9], 4.06 µM (active); in assay [10], 20 µM (active); in assay [11], 25.5 µM (active). The AC50 is 17.8 µM (active) in [12]; 14.4 µM (active) in assay [13]; 26.7 µM (active) in assay [14]; 27 µM (active) in assay [15]; 24.9 µM (active) in assay [16]; 20 µM (active) in assay [17].

`Nc1cccc2c(N)cccc12`: the outcome in assay [18], in [1], in assay [2], in assay [3], in assay [4] and in assay [5] was inactive. For the same molecule, the result in assay [6], in assay [7], in assay [8], in [10], in [11] and in assay [12] was inactive. Also, the result in assay [13], in [14], in assay [15], in [16] and in assay [17] was inactive. Moreover, the AC50 in assay [9] is 12.9 µM (active).

Consider `C=C(C)C(=O)OCCC(F)(F)C(F)(F)C(F)(F)C(F)(F)C(F)(F)C(F)(F)F`, for which the outcome in assay [18], in [1], in [2], in assay [3], in assay [4] and in [5] was inactive. Further, the result in [6], in [7], in assay [8], in [9], in [10] and in [11] was inactive. The outcome in [12], in assay [13], in [14], in [15], in assay [16] and in [17] was inactive.

On to `CC(=O)CC(C)(C)O`, for which the result in [18], in assay [1], in assay [2], in assay [3], in assay [4] and in assay [5] was inactive. Besides, the outcome in assay [6], in assay [7], in assay [8], in assay [9], in assay [10] and in [11] was inactive. Besides, the outcome in assay [12], in [13], in assay [14], in assay [15], in [16] and in [17] was inactive.

For `O=c1c(-c2ccc(O)cc2)coc2cc(O)ccc12`, the outcome in [18], in assay [1], in [3], in [4], in assay [5] and in [6] was inactive. The result in assay [7], in assay [10], in [12], in [14], in assay [15] and in assay [16] was inactive. For the same molecule, the outcome in assay [17] was inactive. For the same molecule, the AC50 in assay [2] was 20 µM (active); in assay [8] it was 20 µM (active); in [11], 26.5 µM (active); in [13], 20 µM (active).
